Drawing on PubChem BioAssay (EPA / NIEHS), this text covers outcome and AC50 for five compounds.

In test [1] the target is human Histamine 1 Receptor (H1), HRH1 (gene 3269) (UniProt P35367). Put plainly: NVS_GPCR_hH1: NovaScreen (NVS) G Protein-Coupled Receptor Assay for human Histamine 1 Receptor (H1) (AID 2283268). Here is the method:
(§1) NVS_GPCR_hH1 is a biochemical, single-readout assay that uses extracted gene-proteins in a cell-free assay. Measurements were taken 1 hour after chemical dosing in a 96-well plate.NVS_GPCR_hH1 is one of one assay component(s) measured or calculated from the NVS_GPCR_hH1 assay. It is designed to make measurements of radioligand binding, a form of binding reporter, as detected with scintillation counting signals by Filter-based radiodetection technology.Data from the assay component NVS_GPCR_hH1 was analyzed into 1 assay endpoint. This assay endpoint, NVS_GPCR_hH1, was analyzed in the positive analysis fitting direction relative to DMSO as the negative control and baseline of activity. […] Furthermore, this assay endpoint can be referred to as a primary readout, because the performed assay has only produced 1 assay endpoint. […]
(§2) Binding assays used specific radioligands (tritiated, iodinated) with non-radioactive competitive displacement ligands in agonist or antagonist protocols (as indicated) and various reference compounds and inhibitors to titrate specific binding to receptors and transporters. Most enzyme assays (CYPs, kinases, phosphatases, proteases, HDACs) used recombinant protein and specific substrates (fluorescence mostly, some colorimetric and radioactive) and inhibitors, followed by a biochemical separation of substrate and product. […]

In test [2] the target is Muscarinic acetylcholine receptor M1 (Homo sapiens) (UniProt P11229). Put plainly: NVS_GPCR_hM1: NovaScreen (NVS) G Protein-Coupled Receptor Assay for human Muscarinic, M1 Receptor (AID 2283270). Here is the method: as §1, with “NVS_GPCR_hM1” for “NVS_GPCR_hH1”, “gene-proteins from CHO” for “gene-proteins”, “plate.NVS_GPCR_hM1” for “plate.NVS_GPCR_hH1”, “NVS_GPCR_hM1,” for “NVS_GPCR_hH1,”
as §2

Test [3] deals with Muscarinic acetylcholine receptor M3 (Homo sapiens) (UniProt P20309). Put plainly: NVS_GPCR_hM3: NovaScreen (NVS) G Protein-Coupled Receptor Assay for human Muscarinic, M3 Receptor (AID 2283272). The essentials:
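Radioligand displacement binding on human M3 receptor in CHO-derived membranes, 1 h incubation, filter-based scintillation counting. Primary screen in duplicate at 25 uM; actives followed up in concentration series; loss of signal versus DMSO.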

For test [4], the target named is human Muscarinic, M4 Receptor, CHRM4 (gene 1132) (UniProt P08173). Put plainly: NVS_GPCR_hM4: NovaScreen (NVS) G Protein-Coupled Receptor Assay for human Muscarinic, M4 Receptor (AID 2283274). The gist of the method: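 Cell-free radioligand displacement using CHO-derived human M4 receptor protein, 1 h after dosing; bound radioactivity by filtration and scintillation counting. Primary screen single 25 uM duplicate, actives followed in concentration series.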

Test [5] concerns the target human Neuropeptide Receptor Y1 (NPY1), NPY1R (gene 4886) (UniProt P25929). Put plainly: NVS_GPCR_hNPY1: NovaScreen (NVS) G Protein-Coupled Receptor Assay for human Neuropeptide Receptor Y1 (NPY1) (AID 2283276). The essentials: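 Cell-free radioligand binding using receptor extracted from SK-N-MC cells, 1 h incubation, filter-based scintillation counting. Primary screen single concentration 25 uM in duplicate; actives followed in concentration series. Loss of bound signal scored versus DMSO.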

Test [6] addresses Neuropeptide Y receptor type 2 (Homo sapiens) (UniProt P49146). Put plainly: NVS_GPCR_hNPY2: NovaScreen (NVS) G Protein-Coupled Receptor Assay for human Neuropeptide Receptor Y2 (NPY2) (AID 2283277). The gist of the method:
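Radioligand binding on membranes extracted from SK-N-MC cells, cell-free, read 1 h after dosing by filter-based scintillation counting. Loss of signal vs DMSO. Primary screen in duplicate at 25 uM; actives followed up in concentration-response up to 50 uM.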

Results filed as inconclusive are left out. The source made the active and inactive calls. Rule for the calls: active = hit-call score of the fitted dose curve at least 0.9, where 1 is the maximum; inconclusive = response in the unintended direction; inactive = score below 0.9.

human Histamine 1 Receptor (H1), HRH1 (gene 3269), sequence (P35367 whole entry, looked up): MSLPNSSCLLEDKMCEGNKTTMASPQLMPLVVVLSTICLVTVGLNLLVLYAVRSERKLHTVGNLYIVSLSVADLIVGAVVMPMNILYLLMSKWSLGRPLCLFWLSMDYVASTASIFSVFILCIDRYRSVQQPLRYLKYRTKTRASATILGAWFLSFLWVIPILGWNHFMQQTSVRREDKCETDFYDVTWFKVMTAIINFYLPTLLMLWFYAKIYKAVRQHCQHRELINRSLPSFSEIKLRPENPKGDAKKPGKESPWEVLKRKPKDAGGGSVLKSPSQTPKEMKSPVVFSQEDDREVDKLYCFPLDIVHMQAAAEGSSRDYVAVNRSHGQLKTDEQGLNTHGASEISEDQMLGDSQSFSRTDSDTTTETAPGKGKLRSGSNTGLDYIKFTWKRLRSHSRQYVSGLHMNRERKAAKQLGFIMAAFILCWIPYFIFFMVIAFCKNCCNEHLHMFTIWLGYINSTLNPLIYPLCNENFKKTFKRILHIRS
Muscarinic acetylcholine receptor M1 (Homo sapiens), sequence (P11229 whole entry, looked up): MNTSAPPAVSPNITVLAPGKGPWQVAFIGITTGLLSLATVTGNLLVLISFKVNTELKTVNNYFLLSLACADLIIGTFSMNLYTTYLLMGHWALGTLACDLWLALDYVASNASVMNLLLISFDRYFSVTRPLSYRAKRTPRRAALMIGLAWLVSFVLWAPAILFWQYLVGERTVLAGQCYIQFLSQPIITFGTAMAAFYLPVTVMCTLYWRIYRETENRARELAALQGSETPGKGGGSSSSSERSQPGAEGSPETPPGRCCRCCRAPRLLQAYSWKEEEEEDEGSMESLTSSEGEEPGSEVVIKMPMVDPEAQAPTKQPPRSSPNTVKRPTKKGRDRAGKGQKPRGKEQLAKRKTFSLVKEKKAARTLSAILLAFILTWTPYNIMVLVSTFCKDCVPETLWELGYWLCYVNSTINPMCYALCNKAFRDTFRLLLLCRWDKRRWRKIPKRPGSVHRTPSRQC
human Muscarinic, M4 Receptor, CHRM4 (gene 1132), sequence (P08173 whole entry, looked up): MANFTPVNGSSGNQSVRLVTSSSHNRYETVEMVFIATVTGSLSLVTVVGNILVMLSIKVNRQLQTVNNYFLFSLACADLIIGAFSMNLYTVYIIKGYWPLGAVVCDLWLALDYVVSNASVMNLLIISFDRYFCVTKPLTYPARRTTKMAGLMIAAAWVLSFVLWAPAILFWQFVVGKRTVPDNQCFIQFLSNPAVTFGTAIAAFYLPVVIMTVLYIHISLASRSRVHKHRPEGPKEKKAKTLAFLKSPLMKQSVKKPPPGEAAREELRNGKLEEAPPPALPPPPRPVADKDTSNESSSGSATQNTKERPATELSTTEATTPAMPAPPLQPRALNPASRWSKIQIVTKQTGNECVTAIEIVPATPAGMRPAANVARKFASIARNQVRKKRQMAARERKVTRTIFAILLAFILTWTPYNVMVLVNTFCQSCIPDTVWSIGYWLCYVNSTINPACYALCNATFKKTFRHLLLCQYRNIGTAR
human Neuropeptide Receptor Y1 (NPY1), NPY1R (gene 4886), sequence (P25929 whole entry, looked up): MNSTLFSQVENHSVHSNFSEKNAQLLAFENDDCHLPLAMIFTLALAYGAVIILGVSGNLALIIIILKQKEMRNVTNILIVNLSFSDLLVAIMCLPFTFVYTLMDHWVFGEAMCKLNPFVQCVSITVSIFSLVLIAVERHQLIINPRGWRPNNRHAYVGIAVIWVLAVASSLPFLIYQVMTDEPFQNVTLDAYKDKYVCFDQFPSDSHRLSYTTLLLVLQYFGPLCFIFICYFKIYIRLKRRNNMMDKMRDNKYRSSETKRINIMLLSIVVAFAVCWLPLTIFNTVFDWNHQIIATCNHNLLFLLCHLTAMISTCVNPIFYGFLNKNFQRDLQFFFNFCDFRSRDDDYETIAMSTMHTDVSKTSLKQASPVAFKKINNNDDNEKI
Muscarinic acetylcholine receptor M3 (Homo sapiens), sequence (P20309 whole entry, looked up): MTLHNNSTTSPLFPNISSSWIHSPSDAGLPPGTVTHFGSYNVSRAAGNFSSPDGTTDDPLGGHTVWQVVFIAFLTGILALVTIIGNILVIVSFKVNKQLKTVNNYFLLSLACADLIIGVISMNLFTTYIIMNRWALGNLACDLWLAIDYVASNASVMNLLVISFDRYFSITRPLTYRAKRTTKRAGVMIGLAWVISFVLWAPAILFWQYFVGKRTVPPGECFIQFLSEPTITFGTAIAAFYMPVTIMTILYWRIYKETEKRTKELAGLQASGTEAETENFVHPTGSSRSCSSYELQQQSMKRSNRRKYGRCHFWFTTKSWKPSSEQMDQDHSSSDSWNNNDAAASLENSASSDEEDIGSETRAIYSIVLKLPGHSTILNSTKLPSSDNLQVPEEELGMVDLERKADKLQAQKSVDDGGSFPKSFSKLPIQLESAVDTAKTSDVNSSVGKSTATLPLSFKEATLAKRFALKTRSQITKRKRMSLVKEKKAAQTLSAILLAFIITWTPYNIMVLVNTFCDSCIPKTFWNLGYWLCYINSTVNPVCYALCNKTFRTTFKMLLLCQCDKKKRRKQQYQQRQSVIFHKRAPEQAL
Neuropeptide Y receptor type 2 (Homo sapiens), sequence (P49146 whole entry, looked up): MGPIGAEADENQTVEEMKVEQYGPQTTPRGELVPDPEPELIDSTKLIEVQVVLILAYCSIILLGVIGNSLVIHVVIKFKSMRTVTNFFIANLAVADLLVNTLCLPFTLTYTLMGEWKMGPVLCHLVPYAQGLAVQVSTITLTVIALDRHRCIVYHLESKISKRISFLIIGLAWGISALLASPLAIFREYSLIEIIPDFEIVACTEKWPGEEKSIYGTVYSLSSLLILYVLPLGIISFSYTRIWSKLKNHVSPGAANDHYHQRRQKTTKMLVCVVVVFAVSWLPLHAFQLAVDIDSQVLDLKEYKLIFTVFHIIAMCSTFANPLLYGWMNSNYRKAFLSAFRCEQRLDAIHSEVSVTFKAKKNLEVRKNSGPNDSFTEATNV

As for `CCCCN(CCCC)SN(C)C(=O)Oc1cccc2c1OC(C)(C)C2`, the call in test [1] was inactive. Regarding `CC1(C)CN=C(NN=C(/C=C/c2ccc(C(F)(F)F)cc2)/C=C/c2ccc(C(F)(F)F)cc2)NC1`, the AC50 (commonly the midpoint of the concentration-response curve, whichever way the signal moves) in test [2] is 19.6 µM (active). On to `CCOP(=S)(Oc1ccc([N+](=O)[O-])cc1)c1ccccc1` (stereo unspecified), for which the result in test [3] and in test [4] was inactive. In the case of `ClC(Cl)c1ccccc1`, the AC50 in test [5] was 5.17 µM (active).

`Nc1ccc(Cl)cc1`: the call in test [6] was inactive.
